# Laboratory results published in PubChem BioAssay (EPA / NIEHS).
# “And” between values parts separate entries of the source, which are not always exact repeats. Equal values may be shown once. Records with an inconclusive call do not appear. Where a structure was tested more than once in an assay, its records may differ in their call. The source made the active and inactive calls. Rule for the calls: active = hit-call score of the fitted dose curve at least 0.9, where 1 is the maximum; inconclusive = response in the unintended direction; inactive = score below 0.9.
# Test: ATG_XTT_Cytotoxicity: Cytotoxicity Assessment in the Attagene TRANS-FACTORIAL HepG2 Assay (AID 2283584);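 for AC50: cells exposed to compound for 24 h before reading; active means loss of viability signal versus DMSO baseline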
# How it was run: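 XTT readout of cell number in transfected HepG2 cells, 24 h post-dosing; DMSO serves as negative control and baseline, with activity taken as loss of viability signal.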
SMILES,outcome,AC50
CN(C)C=O,inactive,
O=C(OCCOCCOC(=O)c1ccccc1)c1ccccc1,inactive,
CCCCCCCCC(=O)O,inactive,
CC[C@H](c1ccc(O)cc1)[C@@H](CC)c1ccc(O)cc1,inactive,144 µM (active) and 133 µM (active) and 164 µM (active)
CC(C)(C)c1ccc(O)c(C(C)(C)C)c1,inactive,
O=[N+]([O-])c1ccc(O)cc1,inactive,
CCCCOCCO,inactive,
OCCC(F)(F)C(F)(F)C(F)(F)C(F)(F)C(F)(F)C(F)(F)F,inactive,
CCC(C)(C)C1CCC(O)CC1 (stereo not drawn),inactive,
CCCCCCC(=O)O,inactive,
ClC1=C(Cl)C(Cl)(Cl)C(Cl)=C1Cl,inactive,
COCC(C)OCC(C)O (stereo not drawn),inactive,
C[C@@H]1C[C@H]2[C@@H]3CCC4=CC(=O)C=C[C@]4(C)[C@@]3(F)[C@@H](O)C[C@]2(C)[C@@]1(O)C(=O)COP(=O)(O)O,inactive,
CCCCC(CC)COC(=O)CCCCC(=O)OCc1ccccc1 (stereo not drawn),inactive,
O=C(O)Cc1cc(I)c(Oc2cc(I)c(O)c(I)c2)c(I)c1,inactive,
CCC(=C(c1ccc(O)cc1)c1ccc(OCCN(C)C)cc1)c1ccccc1,,18.4 µM (active) and 34.2 µM (active) and 6.67 µM (active)
CCCCCCCCOC(=O)CCCCCCCCC(=O)OCCCCCCCC,inactive,
Oc1cccc(O)c1,inactive,
CCc1ccc(CCOc2ccc(CC3SC(=O)NC3=O)cc2)nc1 (stereo not drawn),inactive,
OCCC(F)(F)C(F)(F)C(F)(F)C(F)(F)C(F)(F)C(F)(F)C(F)(F)C(F)(F)F,inactive,
CCCCCCCCCCCCc1ccccc1S(=O)(=O)O,,156 µM (active)
Cc1oc(-c2ccccc2)nc1CCOc1ccc(C[C@H](Nc2ccccc2C(=O)c2ccccc2)C(=O)O)cc1,inactive,
c1ccc2c(c1)ccc1ccccc12,inactive,
CCCCC(CC)COC(=O)CCCCC(=O)OCC(CC)CCCC (stereo not drawn),inactive,
COc1ccc([N+](=O)[O-])cc1N,inactive,

# Test: TOX21_p53_BLA_p2_viability: Viability Assessment in the Tox21 HCT-116 p53 Agonism Beta-lactamase Assay, Phase 2 (AID 2283591);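 note: compound exposure lasted 16 h at 37 °C; actives lower the ATP signal meaning cytotoxicity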
# How it was run: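 HCT-116 p53-bla cells (4000/well) rested 5 h at 37C, then received compounds in DMSO (217-fold dilution) for 16 h at 37C, 5% CO2. After the CCF4 read, CellTiter-Glo was added; ATP luminescence was read after 30 min at room temperature.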
SMILES,outcome,AC50
CCN(CC)CCNc1ccc(CNC=O)c2sc3ccc(OC)cc3c(=O)c12,inactive,
N#C[C@@H]1CC(F)(F)CN1C(=O)CNC1CC2CCC(C1)N2c1ncccn1 (stereo partly drawn),inactive,
CCCCCCCCC(=O)O,inactive,
CC[C@H](c1ccc(O)cc1)[C@@H](CC)c1ccc(O)cc1,inactive,61.7 µM (active)
CC(C)(C)c1ccc(O)c(C(C)(C)C)c1,inactive,42.4 µM (active)
O=[N+]([O-])c1ccc(O)cc1,inactive,
NC(=O)N1C(=O)C(C(=O)c2cc(Cl)cs2)c2cc(F)c(Cl)cc21 (stereo not drawn),inactive,
ClC1=C(Cl)C(Cl)(Cl)C(Cl)=C1Cl,inactive,
CCCCC(CC)COC(=O)CCCCC(=O)OCc1ccccc1 (stereo not drawn),inactive,
O=C(O)Cc1cc(I)c(Oc2cc(I)c(O)c(I)c2)c(I)c1,,24.1 µM (active)
CCc1nn(C2CCCCC2)c2cc(C3(C#N)CCC(C(=O)O)CC3)ccc12 (stereo not drawn),inactive,
Oc1cccc(O)c1,inactive,
CCc1ccc(CCOc2ccc(CC3SC(=O)NC3=O)cc2)nc1 (stereo not drawn),inactive,
OCCC(F)(F)C(F)(F)C(F)(F)C(F)(F)C(F)(F)C(F)(F)C(F)(F)C(F)(F)F,inactive,
Cc1oc(-c2ccccc2)nc1CCOc1ccc(C[C@H](Nc2ccccc2C(=O)c2ccccc2)C(=O)O)cc1,,7.33 µM (active)
c1ccc2c(c1)ccc1ccccc12,inactive,
CCCCC(CC)COC(=O)CCCCC(=O)OCC(CC)CCCC (stereo not drawn),inactive,
CC(C)CCCCCCOC(=O)CCCCC(=O)OCCCCCCC(C)C,inactive,
Cc1cc(CCN2CCN(c3nsc4ccccc34)CC2)cc2c1NC(=O)CC2(C)C,,60.5 µM (active)
CCCOc1sc(C(=O)N2CCC(c3cc(CN)ccc3F)CC2)c(C)c1Br,,43.2 µM (active)
